# Screening results from PubChem.
# GLP1R ag: qHTS of GLP-1 Receptor Agonists; HEK293 GLP-1R CRE-luciferase, luminescence, 4-6 h; cells express a hypersensitive GLP-1R form; 380,000 compounds, 0.007% hits; Potency, µM (titrated, usually from 45.6 µM), for inactives: at the top dose activation, most hits filed as activators; Glucagon-like peptide 1 receptor (Homo sapiens), P43220; note: potency is the fitted concentration of half-maximal effect; % of control where 0% means no effect
# GLP-1R inv ag: qHTS of GLP-1 Receptor Inverse Agonists (Inhibition Mode); Glucagon-like peptide 1 receptor (Homo sapiens), P43220; HEK293 GLP-1R CRE-luciferase, luminescence, 24 h; GLP-1R form is constitutively active; Potency, µM (top dose mostly 38.3 µM), for the others: at the top dose activity change, negative = inhibition, most hits filed as inhibitors; 410,000 compounds, 1.6% hits; AID 624417, 2012; note: potency is the fitted concentration of half-maximal effect; % is set by controls: 0 for no effect and ±100 for the full control effect; nearly all actives have a fitted effect of over 55% in size
#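 Constitutively active GLP-1R drives a cAMP-responsive luciferase in stably transfected HEK293 cells; test compounds are added after overnight (12 h) attachment and left 24 hr, and signal loss in luminescence marks inhibition.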
# ClpP mod: qHTS Assay for Activators of ClpP. ATP-dependent Clp protease proteolytic subunit (Bacillus subtilis (strain 168)), P80244. purified B. subtilis ClpP, FRET peptide cleavage, 20 min. Potency, µM (top dose mostly 57.5 µM), inactives show at the highest dose activity change, negative = active. 340,000 compounds, 1.9% hits; active = well fitted falling curve with a large enough effect; inconclusive = small, poorly fitted or top-dose-only effect; inactive = no such curve, though single readings can be large or run the other way; note: potency is the fitted concentration of half-maximal effect; the source files actives as falling curves though it sought activators and does not explain the sign; nearly all actives have a fitted effect of over 65% in size
# Target sequence (P80244 whole entry, looked up): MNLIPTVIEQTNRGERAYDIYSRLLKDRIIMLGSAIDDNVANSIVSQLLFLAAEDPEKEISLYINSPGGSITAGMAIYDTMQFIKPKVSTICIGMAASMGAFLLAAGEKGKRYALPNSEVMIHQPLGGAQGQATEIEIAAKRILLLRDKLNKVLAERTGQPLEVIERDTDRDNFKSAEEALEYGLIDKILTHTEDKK
#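 Buffer: 100 mM Tris/HCl pH8, 100 mM KCl, 0.05% low protease BSA, 2.5% glycerol, 0.01% Tween-20. ClpP 10 microg/mL final; 20 min RT; delta FRET normalized to ADEP and DMSO controls.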
# DRD3 agonist: qHTS of D3 Dopamine Receptor Agonist: qHTS | D(3) dopamine receptor (Homo sapiens), P35462 | D3R DiscoveRx beta-arrestin cells, luminescence, 90 min | max activation, % | 410,000 compounds, 0.58% hits | AID 652048, 2013; in the data active = max activation above about 30%; note: 0% is about no effect
# Target sequence (P35462 whole entry, looked up): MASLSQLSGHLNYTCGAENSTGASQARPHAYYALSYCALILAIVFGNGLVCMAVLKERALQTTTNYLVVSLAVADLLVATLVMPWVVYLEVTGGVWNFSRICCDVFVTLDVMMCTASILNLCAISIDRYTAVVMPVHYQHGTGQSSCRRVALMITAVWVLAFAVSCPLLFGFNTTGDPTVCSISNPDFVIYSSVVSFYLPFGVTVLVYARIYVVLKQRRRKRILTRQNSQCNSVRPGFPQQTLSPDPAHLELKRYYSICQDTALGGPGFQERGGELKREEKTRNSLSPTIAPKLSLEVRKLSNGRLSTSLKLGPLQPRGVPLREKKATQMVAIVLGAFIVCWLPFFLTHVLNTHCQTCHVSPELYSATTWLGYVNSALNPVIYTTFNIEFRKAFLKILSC
#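 Agonist mode: compounds and dopamine controls were applied to plated cells for 90 min at 37 degrees C after an overnight attachment at 1500 cells/well. Luminescent read-out followed 30 - 60 minutes at room temperature with DiscoveRx detection reagent.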
# D3 antag: qHTS of D3 Dopamine Receptor Antagonist: qHTS; D(3) dopamine receptor (Homo sapiens), P35462; D3R cells, DiscoveRx beta-arrestin luminescence, antagonist mode; active compounds read low; max response, negative = inhibition, %; 360,000 compounds, 2.5% hits; AID 652054, 2013; in the data active = max response below about -50%; inconclusive = no clear call, values can overlap the other calls; note: % is set by controls: 0 for no effect and ±100 for the full control effect
#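 Cells expressing the human receptor were seeded at 1500 cells/well, incubated overnight at 37 degrees C in 5% CO2, then exposed to library compounds with dopamine controls for 90 minutes at 37 degrees C before luminescent detection.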
# HEK293 tox: qHTS of GLP-1 Receptor Inverse Agonists: Cytotox Screen; 410,000 compounds, 0.13% hits; AID 624418, 2012; HEK293 cAMP-luciferase reporter cells, luminescence, 24 h; Potency, µM (series often up to 38.3 µM), for the others: at the highest dose activity change, negative = inhibition, hits mostly inhibitors;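 note: loss of luciferase light is scored as toxicity; potency is the fitted concentration of half-maximal effect; % is set by controls: 0 for no effect and ±100 for the full control effect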
#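 Compound-treated cells are incubated 24 hr at 37 deg C under 5% CO2 after a 12 hour attachment period, then luciferase detection reagent is added and luminescence is measured following 12 min at room temperature; lowered signal indicates toxicity.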
# * = called active by the depositor; ? = inconclusive; . = no result given; [ ] = remark or other dose. Hits are enriched below; roughly 5.7% of the tested compounds scored in any of these assays. Unless noted, calls come from the whole dose curve; as a rule, active = well fitted curve in the direction sought with a large enough effect; inconclusive = small, poorly fitted or top-dose-only effect, or another doubt; inactive = no such curve, though single readings can be large; an effect the other way counts as inactive or inconclusive.
SMILES,GLP1R ag,GLP-1R inv ag,ClpP mod,DRD3 agonist,D3 antag,HEK293 tox
CCOc1ccc(C2c3[nH]c4ccccc4c3CCN2C(=O)CSc2ccccc2)cc1 (centres undefined),.,5µM*,-2%,-12,.,3%
CCn1nc(C)cc1C(=O)N1CCc2c([nH]c3ccccc23)C1c1cc(F)ccc1F (centres undefined),17%,10µM*,.,-1,-17,-22%
CC(C)(C)c1ccc(C(=O)Nc2ccc(C(=O)OCc3cc(=O)n4ccsc4n3)cc2)cc1,.,?,3%,26,.,0%
CCCCCNC1=CC(=O)CC(c2ccccc2)C1 (centres undefined),0%,-10%,-2%,-12,0,?
NNc1ncnc2c1cnn2-c1ccccc1,13%,10µM*,-10%,-1,9,?
CCOC(=O)c1cc2c(ccn2-c2ccc(F)cc2)n1CC(=O)N1CCN(C(=O)c2ccco2)CC1,0%,17%,32µM*,1,21,2%
CC(=O)N1CCCc2cc(S(=O)(=O)N(C)CC(=O)Nc3ccc(Cl)cc3C)ccc21,.,?,-3%,6,.,2%
COc1ccc(-c2c(C)oc3c(CN4CCN(CCO)CC4)c(O)ccc3c2=O)cc1OC,-1%,4%,22µM*,0,5,13%
CC(C)NC(=O)C1(C)CCN1C(=O)c1ccc(F)c(Cl)c1 (centres undefined),15%,27%,1%,-16,0,7%
O=C(CN1C(=O)CC(c2ccco2)Sc2ccccc21)Nc1ccc(OC(F)(F)F)cc1 (centres undefined),10%,-26%,-1%,5,.,-2%
Cc1ccccc1OCC(=O)Nc1cccc(C(=O)OCc2cc(=O)n3c(C)csc3n2)c1,.,?,-6%,10,.,-1%
Cc1[nH]c2ccccc2c1/C=N/n1cnnc1,-24%,0%,0%,3,6,-8%
CC(C)(C)c1ccc(/C=C/C(=O)N2CCOCC2)cc1,1%,-22%,22µM*,0,17,-9%
Cc1cn2c(=O)cc(COc3cccc(NC(=O)c4ccc(C(C)(C)C)cc4)c3)nc2s1,.,20%,28µM*,-6,.,0%
Clc1ccc(/C=N/NC(=Nc2ccccc2)c2ccccn2)c(Cl)c1,3%,6%,1%,-4,0,10µM*
COCCNc1nc(SC)nc2sc3c(c12)CCN(C)C3,-2%,3%,3%,-9,-9,14%
Cc1ccc(S(=O)(=O)N2[C@@H](c3ccc(C(C)(C)C)cc3)C(C(=O)O)=CC[C@H]2c2ccc(C(C)C)cc2)cc1,-3%,3.2µM*,0%,12,38,?
O=C(COc1ccccc1)NC1CCS(=O)(=O)C1 (centres undefined),-6%,21%,-3%,1,-5,9%
COc1ccc(CCn2c3c(c(=O)[nH]c2=O)C(NC(=O)c2ccccc2F)(C(F)(F)F)C(=O)N3)cc1OC (centres undefined),.,8%,-1%,8,.,1%
C1=CCC(CN2CCN(C3CCCCCC3)CC2)CC1 (centres undefined),0%,-9%,.,-17,?,-23%
CCOC(=O)Cn1c(-c2cccs2)cc2cc(Cl)ccc21,.,?,22µM*,3,.,3%
COc1ccccc1N1CCN(C(=O)C2CCN(S(=O)(=O)Cc3ccccc3)CC2)CC1,.,?,0%,3,.,1%
Oc1ccc(/C=N/N2CCN(c3ccccn3)CC2)cc1,4%,8%,2%,-9,2,-5%
COc1cc(OC)cc(C(=O)NC2CCN(CCCOc3ccccc3)CC2)c1,6%,-32%,-5%,-11,-15,-8%
Cc1ccccc1NS(=O)(=O)c1ccc(C(=O)NCC(c2ccco2)N2CCCCC2)cc1 (centres undefined),-9%,10µM*,1%,-22,-12,-1%
SMILES,GLP1R ag,GLP-1R inv ag,ClpP mod,DRD3 agonist,D3 antag,HEK293 tox
CCCCCCCNC1=CC(=O)CC(c2ccccc2)C1 (centres undefined),7%,11µM*,0%,-8,1,-26%
COc1ccc(CN2C3CCCC2CC(NC(=O)Nc2ccccc2)C3)cc1 (centres undefined),-6%,?,1%,-7,-64*,-8%
CCCCC#Cc1ccc2c(c1)COc1c3ccccc3nn1-2,4%,-3%,-5%,31*,77,2%
Cn1ccc2c(N(Cc3ccccc3)Cc3ccccc3)cc3c(c21)C1CCC3O1 (centres undefined),1%,-16%,-5%,-4,7,-1%
CC(=O)Nc1cc(-c2nc3ccccc3s2)ccc1C,.,8%,3%,-24,.,-1%
COc1ccc(C2C=C(c3ccc(C)c(C)c3)Nc3ncnn32)c(OC)c1OC (centres undefined),9%,?,-11%,-14,-68*,48%
C[C@@H](CCc1ccccc1)NC[C@H](O)c1ccc(O)c(C(N)=O)c1,19%,.,.,.,.,.
CCSc1nc2n(n1)C(c1ccc(CC)cc1)C(C(=O)Nc1ccccc1OC)=C(C)N2 (centres undefined),.,2%,8%,-4,.,19%
O=c1c(Cl)c(Cl)cnn1Cc1nnc(-c2ccc(Cl)cc2)o1,-9%,-93%,.,-18,-87*,?
COc1cc(/C=C2\CCc3c2nc2ccccc2c3C(=O)O)cc(OC)c1OC,-3%,15%,-7%,5,0,91%
COC(=O)C1CCN(Cc2cn(-c3ccccc3)nc2-c2ccc3c(c2)OCO3)CC1,-1%,-28%[7.66 µM],1%,-2,-69*,-2%[7.66 µM]
Cc1ccc(Nc2c(-c3c[nH]c4ccccc34)nc3cc(C)ccn23)cc1,.,?,28µM*,9,.,-10%
COC(=O)[C@H](NC(=O)c1cc([C@@H](NC(=O)OC(C)(C)C)C(C)C)sc1N)C(C)C,.,-9%,?,-1,-17,-1%
Fc1ccc(CNn2cnnc2SCc2ccc(F)cc2)cc1,1%,-5%,1%,41*,-9,-5%
COc1cccc(CNc2ccc(N3CCC(C)CC3)cc2)c1OC,-8%,3%,0%,-27,-64*,1%
O=C(N/N=C/c1cccs1)c1n[nH]c2c1CCCC2,-2%,3.2µM*,0%,6,-15,-34%
O=C(Nc1nnc(-c2ccc(Cl)cc2)o1)Nc1ccccc1Cl,-12%,9%,28µM*,-3,15,1%
